# Assay outcomes from PubChem BioAssay.
# Rows were chosen to be rich in hits. Some 7.3% of all compounds tested hit in one or more screens of this group.
# Luc counter: counter-screen: inhibitors of Kinase-Glo firefly luciferase | actives 0.28% (n = 200,000) | AID 1379 | Kinase-Glo luciferase, ATP luminescence, 8 min | Potency, µM (titrated, usually from 38.3 µM), without a hit: top-dose activity change, negative = inhibition, usual class: inhibitors; note: % is set by controls: 0 for no effect and ±100 for the full control effect; nearly all actives have a fitted effect of over 60% in size
#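 Substrate mix (final 50 mM imidazole pH 7.2, 50 mM KCl, 7 mM MgCl2, 10 uM ATP, 0.01% Tween 20, 0.05% BSA) plus pin-tool compound, then Kinase-Glo detection mix; 8 min ambient, luminescence read.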
# FLuc counter: inhibits or activates purified firefly luciferase, miR-21 counter-screen; purified FLuc, Km substrates, luminescence inhibition; Potency, µM (highest dose often 57.5 µM), for inactives: at the top dose activity change, negative = inhibition, actives largely listed as inhibitors; actives 6.9% (n = 360,000);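 note: plate controls were vehicle for no effect and reference inhibitor for full effect; nearly all actives have a fitted effect of over 55% in size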
# Target sequence (P08659 whole entry, looked up): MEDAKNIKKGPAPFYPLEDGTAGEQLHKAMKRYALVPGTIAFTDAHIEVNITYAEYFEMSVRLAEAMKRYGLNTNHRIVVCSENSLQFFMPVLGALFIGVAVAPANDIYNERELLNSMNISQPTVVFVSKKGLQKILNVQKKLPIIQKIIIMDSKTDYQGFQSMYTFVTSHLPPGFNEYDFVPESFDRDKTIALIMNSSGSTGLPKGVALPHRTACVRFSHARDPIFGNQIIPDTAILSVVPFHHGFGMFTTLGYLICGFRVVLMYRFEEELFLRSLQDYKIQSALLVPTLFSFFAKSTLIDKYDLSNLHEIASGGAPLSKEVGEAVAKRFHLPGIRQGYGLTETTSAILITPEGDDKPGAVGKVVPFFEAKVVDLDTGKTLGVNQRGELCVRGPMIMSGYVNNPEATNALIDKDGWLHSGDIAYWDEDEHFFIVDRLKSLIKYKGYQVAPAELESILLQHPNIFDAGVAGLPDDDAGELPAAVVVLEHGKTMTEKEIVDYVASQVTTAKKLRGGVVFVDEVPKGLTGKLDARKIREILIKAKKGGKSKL
#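 Purified P. pyralis luciferase (10nM final) with 10uM D-luciferin and 10uM ATP (Km levels) in 50mM Tris acetate pH 7.5, 10mM Mg acetate, 0.01% Tween-20, 0.05% BSA; qHTS 6-point titration, ~60 µM downward; luminescence read.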
# ELG1 genotoxic: inducers of genotoxicity in HEK293T ELG1-luciferase cells; HEK293T ELG1-luciferase reporter, luminescence, 16 h; Potency, µM (titrated, usually from 46 µM), without a hit: at the highest dose activity change, positive = activation, actives largely listed as activators; AID 504466; actives 1.3% (n = 330,000); note: % of control where 0% means no effect; nearly all actives have a fitted effect of over 60% in size
#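 DMSO vehicle served as control against compound-treated ELG1-luciferase HEK293T cells; exposure lasted 16 hr at 37 °C and 5% CO2, followed by ONE-Glo luminescence detection after 30 min.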
# SMN2 splice up: increases expression of the SMN2 splice variant | HEK293 SMN2-luciferase splicing reporter, luminescence, 30-36 h | Potency, µM (titrated, usually from 46.1 µM), without a hit: top-dose activity change, positive = activation, usual class: activators | actives 2.8% (n = 210,000); note: % of control where 0% means no effect; nearly all actives have a fitted effect of over 55% in size
#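 qHTS luciferase splicing reporter: luminescence rises when SMN2 exon 7 is included in transfected HEK293 cells. Compound exposure lasted 30-36 h at 37C, with 4.5 mM final sodium butyrate as control, followed by a ONE-Glo read.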
# NPC1 prom act: activators of NPC1 promoter | Huh7 NPC1 promoter luciferase reporter, 24 h | Potency, µM (doses to about 9.22 µM), inactives show at the highest dose activation, usual class: activators | actives 2.4% (n = 320,000) | AID 485313; note: % of control where 0% means no effect; nearly all actives have a fitted effect of over 60% in size
#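 Compounds in DMSO were transferred onto Huh7 NPC1-luciferase reporter cells pre-incubated 2 h; after 24 h at 37 °C, Amplite reagent was dispensed and luminescence recorded 10 min later.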
# Rab9 promoter act: activates the Rab9 promoter; Huh7 Rab9 promoter-luciferase reporter, luminescence, 24 h; Potency, µM (highest dose often 9.22 µM), inactives show at the top dose activation, negative = inhibition, actives largely listed as activators; actives 2.8% (n = 320,000); note: % of control where 0% means no effect; nearly all actives have a fitted effect of over 60% in size
#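 Luciferase signal after 10 min detection reagent at ambient indicates Rab9 promoter upregulation; stably transfected Huh7 cells were treated 24 h with compound in DMSO at 37 °C, 5% CO2.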
# Active calls of the source: *; ? = inconclusive; . = no result shown; [ ] = another dose, or the depositor's remark. Calls come from the whole dose curve; as a rule, active = well fitted curve in the direction sought with a large enough effect; inconclusive = small, poorly fitted or top-dose-only effect, or another doubt; inactive = no such curve, though single readings can be large; an effect the other way counts as inactive or inconclusive. Potency is the fitted concentration of half-maximal effect.
SMILES,Luc counter,FLuc counter,ELG1 genotoxic,SMN2 splice up,NPC1 prom act,Rab9 promoter act
CC(=O)Nc1ccc(N/C=C/C(=O)c2ccc(C)cc2)cc1,.,-19%,-2%,.,?,20%
O=C1CCCc2nc(N3CCc4ccccc43)ncc21,?,2.7µM*,3.3µM*,13µM*,3.2µM*,1.6µM*
O=S1(=O)CCN(Cc2csc(-c3cccs3)n2)CC1,.,19µM*,?,.,1.3µM*,1.8µM*
CN(C)/C=N/c1sc2c(c1C#N)CCCC2,-3%,?,15%,-28%,22%,26%
Oc1ccc(N=Nc2ccc(Br)cc2)c(O)c1,.,4.8µM*,?,.,?,?
NNc1nc2sc3c(c2c(=O)n1-c1ccccc1)CCCC3,.,12µM*,5%,.,-6%,1%
Nc1ccc(N(S(=O)(=O)c2ccccc2)S(=O)(=O)c2ccccc2)c(Cl)c1,-3%[7.66 µM],.,.,0%[9.22 µM],.,.
C=CCn1cccc(C(=O)Nc2ccc(C)c(Cl)c2)c1=O,.,9.5µM*,?,.,2.5µM*,?
Cc1cc(CNC(=O)c2cccc(OC3CCN(S(=O)(=O)N(C)C)CC3)c2)on1,.,15µM*,12%,.,3.5µM*,?
COc1ccc(C(=O)NCCCc2ccccc2)cc1OC,.,-9%,2%,.,4%,0%
Cc1ccc(Oc2cnc3ccccc3n2)cc1,-5%,12µM*,7%,5%,?,?
S=C(Nc1ccc(Cl)cc1)N1CCCCC1,0%,12µM*,1%,12%,7%,1%
CCCCOc1cccc(-c2nnc(N)s2)c1,2%,?,?,?,3%,9%
COc1cc(NC(=O)CC2C(=O)N(c3ccc(Cl)cc3)C(=O)N2Cc2cccs2)cc(OC)c1 (configuration not stated),.,-1%,.,.,.,.
Cc1cccc(C)c1OCCn1c(CCNC(=O)C2CCCCC2)nc2ccccc21,.,0%,.,-1%,.,.
CC(C)N(Cc1ccccc1)C(=O)Cn1ncc2c3ccccc3n(Cc3ccccc3)c2c1=O,.,-3%,.,5%,.,.
O=C(Nc1cccc(Cl)c1Cl)c1cc(S(=O)(=O)N2CCCCC2)ccc1F,.,-9%,.,.,.,.
COc1ccccc1/C=C/C(=O)Nc1cccc(S(=O)(=O)NC2=NCCCCC2)c1,0%,19µM*,-7%,3%,-5%,2%
COc1ccc(Br)c(C(=O)OCc2cc(=O)oc3cc(C)ccc23)c1,.,?,14%,.,-1%,-2%
Cc1cc(=O)[nH]c(/N=C(\N)Nc2ccc(Cl)cc2)n1,-1%[7.66 µM],.,.,0%[9.22 µM],.,.
COc1ccc(-c2nnc(-c3ccc(N(C)C)cc3)o2)cc1,1%,2.1µM*,.,25%,.,.
Cn1ccc2c(OCC(=O)Nc3cc(C(F)(F)F)ccc3Cl)cccc2c1=O,.,-2%,.,.,.,.
CC1=NOC(=O)/C1=C\c1ccc(-c2ccc(Cl)cc2Cl)o1,-8%,5.4µM*,0%,-7%,-13%,-2%
O=C1/C(=C/c2ccc([N+](=O)[O-])cc2)CCC1C1CCCC1 (configuration not stated),.,0.76µM*,13%,.,-6%,-1%[1.84 µM]
Cc1ccc2[nH]c3c(=O)n(CC(=O)N4CCCC(C)C4)ncc3c2c1 (configuration not stated),.,-2%,.,.,.,.
SMILES,Luc counter,FLuc counter,ELG1 genotoxic,SMN2 splice up,NPC1 prom act,Rab9 promoter act
CC(C)CNC(=O)c1cc(-c2ccc(Cl)c(Cl)c2)on1,-5%,-11%,12%,19%,?,4.5µM*
Cc1ccc(CNC(=O)CN(C)S(=O)(=O)c2ccc3c(c2)c(=O)n(C)c(=O)n3C)cc1,.,-5%,.,5%,.,.
Cc1cc(N)n2ncc(-c3ccc(Cl)cc3)c2n1,3%,13µM*,?,21%,2.8µM*,3.2µM*
COc1ccc(CNC(=O)CCCN2C(=O)CCn3nc(-c4cn(C)c5ccccc45)cc32)cc1,.,-4%,.,.,.,.
O=C(CSc1ccc(F)cc1)Nc1ccccc1N1CCOCC1,.,4%,-3%,.,-6%,-4%
CCN(C(=O)c1cn(CC(C)C)c(=O)c2cc(OC)c(OC)cc12)c1cc(OC)ccc1OC,.,-3%,.,2%,.,.
Cc1cc(C)cc(-n2c(SCC(=O)Nc3ccccc3)nc3c(oc4ccccc43)c2=O)c1,.,-1%,.,-10%,.,.
N#Cc1ccc(C(=O)Nc2ccn(-c3ccccc3)n2)cc1,1%,?,-7%,-53%,-1%,-11%
CCC(=O)N(CC)c1nc(-c2ccc(OC)cc2)cs1,1%,15µM*,7%,7%,4.5µM*,?
Cc1cnc(NC(=O)COc2ccccc2Cl)s1,-23%,0.27µM*,?,0.79µM*,0.1µM*,0.25µM*
O=C(Nc1cccc(Cl)c1)O/N=C\c1ccncc1,-5%,?,0%,.,-1%,1%
Cc1c(NC(=S)N/N=C/c2cc([N+](=O)[O-])ccc2O)c(=O)n(-c2ccccc2)n1C,.,27µM*,-12%,.,-3%,-3%
Cc1ccc(-c2cc(C(=O)O)c3sc(N4CCCCC4)nc3n2)cc1,-7%,24µM*,9%,-9%,-2%,1%
Cc1oc2ccc(OCC(N)=O)cc2c1C(=O)OC(C)C,-3%,3%,-2%,-27%,-4%,2%
COc1ccccc1C(=O)NCCc1nc2ccccc2n1C,1%,6%,0%,-1%,-4%,-5%
CCOC(=O)Cc1csc(NC(=O)/C=C/c2ccc(Br)o2)n1,.,6.7µM*,-8%,.,1%,0%
O=C(O)c1cccc(Nc2ncnc3ccccc23)c1,-4%,19µM*,1%,18%,0%,16%
C=CCC(C)(Nc1ccccc1)C(=O)OCC (configuration not stated),0%,.,.,8%,.,.
COc1ccc(-c2cn3c(C)c(C(=O)NC(C)(C)C)sc3n2)cc1,.,5.4µM*,?,.,2µM*,0.63µM*
CN(c1ccc(C(=O)Nc2ccc3c(c2)OCO3)cc1)S(C)(=O)=O,.,12µM*,15%,.,2.8µM*,4µM*
